Results taken from PubChem BioAssay.
Active and inactive are the calls of the source.

Key:
Albumin (Bos taurus) = Albumin (Bos taurus) (UniProt P02769); assay: compounds binding labelled BSA control protein – biochemical, small-molecule microarray, Alexa647 label, 635/667 nm fluorescence, artefact control for SMM control protein annotation, profiling panel (AID 1118); settings: BSA-A647 binding, fluorescence 635 nm, higher = more signal;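 further: score merges 667 nm emission intensity and signal-to-noise per printed compound spot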
[1] = probe aXIP binding to arrayed compounds – biochemical, NeuroSMM set, 635/667 nm fluorescence, primary screen (AID 1119); settings: small-molecule microarray, higher = more signal, called active from +8 up or from −8 down;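 further: probe is the protein aXip251-270 applied at 1 µg/mL to compound-printed slides; binding of probe to printed compounds measured as 667 nm fluorescence plus signal to noise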
[2] = probe aNOTCH3 binding on compound microarray – biochemical, small-molecule microarray, 635/667 nm fluorescence, primary screen (AID 1120); settings: higher = more signal;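 further: probe is a biotin-tagged antibody raised against NOTCH3 rather than NOTCH3 protein; score merges spot fluorescence near 667 nm with spot signal to noise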
[3] = probe aNOTCH2 binding on compound microarray – biochemical, small-molecule microarray, 635/667 nm fluorescence, primary screen (AID 1121); settings: higher = more signal;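 further: score merges feature fluorescence read at 667 nm with its signal to noise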
[4] = target: Carbonic anhydrase 2 (Homo sapiens) (UniProt P00918); assay: compounds binding carbonic anhydrase 2 – biochemical, small-molecule microarray, Alexa647-labelled CAII, profiling panel (AID 1122); settings: CAII-A647 binding fluorescence, higher = more signal
[5] = COS7 lysate on small-molecule microarray, probe aHis, 635 nm (AID 1123); settings: COS7 cell lysate, fluorescence, higher = more signal;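 further: z-score combines 667nm fluorescence intensity with signal-to-noise per printed compound spot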
[6] = probe aLAP1 signal on lysate-treated microarray – cell lysate, small-molecule microarray, COS7 lysate, primary screen (AID 1124); settings: probe aLAP1, fluorescence, higher = more signal;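 further: lysate comes from COS7 cells expressing LAP1 and is applied at 0.3 µg/mL; score merges spot fluorescence near 667 nm with signal-to-noise over triplicate slides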
Sam68 (KHDRBS1) = assay: compounds binding KHDRBS1 protein – biochemical, small-molecule microarray, 635 nm fluorescence, primary screen (AID 1125); settings: higher = more signal;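 further: score merges 667 nm channel intensity with signal to noise over triplicate slides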
[7] = tested on: Chordin-like protein 2 (CHRDL2); assay: compounds binding chordin-like 2 – biochemical, small-molecule microarray, 635 nm fluorescence, primary screen (AID 1126); settings: fluorescence 635 nm, higher = more signal;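 further: printed compound slides probed with Chrdl2 protein at 4 µg/mL for 1 h at 4 C; score merges 667 nm emission intensity with signal to noise over three replicate slides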
[8] = target: Concanavalin-A (Canavalia ensiformis) (UniProt P02866); assay: compounds binding concanavalin A lectin – biochemical, small-molecule microarray, Alexa647 label, 635 nm, artefact control for SMM control protein annotation, primary screen (AID 1127); settings: ConA-A647 binding fluorescence, higher = more signal;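 further: z combines 667 nm emission intensity with signal-to-noise across three replicate slides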
Sequence of Concanavalin-A (Canavalia ensiformis) (P02866 whole entry, looked up): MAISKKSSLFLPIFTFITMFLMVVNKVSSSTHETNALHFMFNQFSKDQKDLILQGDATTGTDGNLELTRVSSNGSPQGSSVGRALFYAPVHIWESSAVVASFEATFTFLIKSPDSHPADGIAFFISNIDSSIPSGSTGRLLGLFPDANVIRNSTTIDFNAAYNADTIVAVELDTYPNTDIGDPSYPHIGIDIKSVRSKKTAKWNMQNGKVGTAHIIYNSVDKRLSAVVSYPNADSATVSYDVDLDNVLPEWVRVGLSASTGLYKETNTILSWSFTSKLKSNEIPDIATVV

Sequence of Albumin (Bos taurus) (P02769 whole entry, looked up): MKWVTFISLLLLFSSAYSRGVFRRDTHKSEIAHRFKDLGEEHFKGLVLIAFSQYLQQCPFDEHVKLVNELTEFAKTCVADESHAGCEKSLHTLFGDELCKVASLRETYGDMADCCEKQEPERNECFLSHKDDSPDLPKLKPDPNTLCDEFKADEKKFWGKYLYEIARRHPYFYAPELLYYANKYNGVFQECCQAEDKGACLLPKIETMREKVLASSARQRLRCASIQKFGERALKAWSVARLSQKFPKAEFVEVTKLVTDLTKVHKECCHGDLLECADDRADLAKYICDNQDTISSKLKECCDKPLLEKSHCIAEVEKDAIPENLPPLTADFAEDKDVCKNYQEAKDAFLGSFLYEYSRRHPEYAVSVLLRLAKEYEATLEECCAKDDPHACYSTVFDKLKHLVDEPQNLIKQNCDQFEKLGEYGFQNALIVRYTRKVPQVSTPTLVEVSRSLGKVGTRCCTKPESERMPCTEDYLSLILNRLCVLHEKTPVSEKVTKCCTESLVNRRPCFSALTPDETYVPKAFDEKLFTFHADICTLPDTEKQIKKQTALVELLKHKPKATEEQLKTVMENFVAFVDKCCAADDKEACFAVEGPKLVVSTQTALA

COc1ccc(NN2C(C(O)c3ccc(N(C)C)cc3)C=CC3C(=O)N(C4CCCCC4)C(=O)C32)cc1 (stereo not given)
composite z-score (Albumin (Bos taurus)): 0.906
composite Z-score [1]: -0.247 (inactive)
composite z-score [2]: 0.391
composite z-score [3]: 0.0992
composite z-score [4]: 0.689
composite z-score [5]: 2.13
composite z-score [6]: 0.414
composite z-score (Sam68 (KHDRBS1)): 1.31
composite z-score [7]: 0.212
composite z-score [8]: 1.16

CCCCCCCCCCC(O)C1C=CC2C(=O)NC(=O)C2N1Nc1ccc(Cl)cc1Cl (stereo not given)
composite z-score (Albumin (Bos taurus)): 0.145
composite Z-score [1]: -0.383 (inactive)
composite z-score [2]: -0.0288
composite z-score [3]: -0.077
composite z-score [4]: 0.442
composite z-score [5]: 1.66
composite z-score [6]: 0.192
composite z-score (Sam68 (KHDRBS1)): -0.0789
composite z-score [7]: 0.0425
composite z-score [8]: 0.248

COc1ccc(C#Cc2ccc3c(c2)[C@]2(C(=O)N3)[C@H](c3ccc(O)cc3)N3[C@H](c4ccccc4)[C@H](c4ccccc4)OC(=O)[C@H]3[C@@H]2C(=O)N2CCc3cc(OC)c(OC)cc3C2)cc1
composite z-score (Albumin (Bos taurus)): 0.719
composite Z-score [1]: 1.39 (inactive)
composite z-score [2]: 0.0196
composite z-score [3]: -0.12
composite z-score [4]: 0.459
composite z-score [5]: 1.33
composite z-score [6]: 0.326
composite z-score (Sam68 (KHDRBS1)): 1.31
composite z-score [7]: 0.356
composite z-score [8]: 1.12

C#CCN1[C@@H](Cc2ccc(O)cc2)C(=O)O[C@H](Cc2ccccc2)[C@@H]1/C=C/C1CC1
composite z-score (Albumin (Bos taurus)): -0.545
composite Z-score [1]: 0.228 (inactive)
composite z-score [2]: 0.14
composite z-score [3]: -0.14
composite z-score [4]: 0.117
composite z-score [5]: -0.225
composite z-score [6]: 0.472
composite z-score (Sam68 (KHDRBS1)): -0.329
composite z-score [7]: 0.498
composite z-score [8]: -0.457

CCCC=C(CCC)[C@@H](NS(=O)(=O)c1ccc(Cl)cc1)c1ccc(C(=O)OC)cc1
composite z-score (Albumin (Bos taurus)): 0.196
composite Z-score [1]: -0.243 (inactive)
composite z-score [2]: -0.0111
composite z-score [3]: 0.0703
composite z-score [4]: 0.805
composite z-score [5]: 0.314
composite z-score [6]: -0.159
composite z-score (Sam68 (KHDRBS1)): 0.674
composite z-score [7]: -0.0433
composite z-score [8]: 0.627

CCCC[C@@H]1C[C@H]1[C@@H](NC(=O)c1cccnc1)c1ccc(Cl)cc1
composite z-score (Albumin (Bos taurus)): -1.41
composite Z-score [1]: -0.29 (inactive)
composite z-score [2]: -0.429
composite z-score [3]: -0.185
composite z-score [4]: -0.404
composite z-score [5]: 0.878
composite z-score [6]: -0.271
composite z-score (Sam68 (KHDRBS1)): -1.27
composite z-score [7]: -1.95
composite z-score [8]: -2.03

O=C1O[C@@H](c2ccccc2)[C@@H](c2ccccc2)N2[C@@H](c3ccccc3OCCO)[C@]3(C(=O)Nc4ccccc43)[C@@H](C(=O)O)[C@H]12
composite z-score (Albumin (Bos taurus)): 0.858
composite Z-score [1]: -0.0247 (inactive)
composite z-score [2]: -0.254
composite z-score [3]: -0.0657
composite z-score [4]: 0.441
composite z-score [5]: 1.78
composite z-score [6]: 0.369
composite z-score (Sam68 (KHDRBS1)): 1.12
composite z-score [7]: -0.165
composite z-score [8]: 1.13

[N-]=[N+]=Nc1ccccc1C[C@@]1(C(=O)N2CCCCC2)N=C(c2ccc(OCCCO)cc2)O[C@@H]1c1ccccc1
composite z-score (Albumin (Bos taurus)): 0.782
composite Z-score [1]: 0.219 (inactive)
composite z-score [2]: 0.107
composite z-score [3]: 0.111
composite z-score [4]: 0.398
composite z-score [5]: 2.37
composite z-score [6]: 0.677
composite z-score (Sam68 (KHDRBS1)): 1.22
composite z-score [7]: -0.687
composite z-score [8]: 1.12

Cc1ccc(C2C3C(=O)CC4C(=O)N(c5ccccc5)C(=O)C4C3CN2S(=O)(=O)c2ccc(C)cc2)cc1 (stereo not given)
composite z-score (Albumin (Bos taurus)): 0.684
composite Z-score [1]: -0.0384 (inactive)
composite z-score [2]: 0.469
composite z-score [3]: 0.603
composite z-score [4]: 0.539
composite z-score [5]: 2.17
composite z-score [6]: 0.362
composite z-score (Sam68 (KHDRBS1)): 1.17
composite z-score [7]: -0.479
composite z-score [8]: 0.671

COCC(=C=CC[C@H](O)c1cccc(OCCO)c1)C[C@H](O)c1cc(Cl)cc(Cl)c1O
composite z-score (Albumin (Bos taurus)): 0.187
composite Z-score [1]: -0.103 (inactive)
composite z-score [2]: -0.0343
composite z-score [3]: -0.0083
composite z-score [4]: 0.383
composite z-score [5]: 1.77
composite z-score [6]: 0.328
composite z-score (Sam68 (KHDRBS1)): 1.3
composite z-score [7]: 0.695
composite z-score [8]: 0.337

COc1ccc(CCNC(=O)[C@@]2(c3ccc([N+](=O)[O-])cc3)CC(=O)N(CC34CC5CC(CC(C5)C3)C4)[C@@H]2c2ccc(CO)cc2I)cc1
composite z-score (Albumin (Bos taurus)): -0.367
composite Z-score [1]: -0.355 (inactive)
composite z-score [2]: -0.332
composite z-score [3]: -0.214
composite z-score [4]: 0.0976
composite z-score [5]: 2.27
composite z-score [6]: 0.283
composite z-score (Sam68 (KHDRBS1)): 0.925
composite z-score [7]: 0.394
composite z-score [8]: 0.834

NCCCCCNC(=O)[C@H]1C[C@H]2C(=O)N[C@@H](Cc3ccccc3)C(=O)N2[C@H]1c1cccc(OCCO)c1
composite z-score (Albumin (Bos taurus)): 0.862
composite Z-score [1]: 1.11 (inactive)
composite z-score [2]: 0.144
composite z-score [3]: 0.0409
composite z-score [4]: 0.438
composite z-score [5]: 0.24
composite z-score [6]: 1.07
composite z-score (Sam68 (KHDRBS1)): 0.474
composite z-score [7]: 0.723
composite z-score [8]: 0.883

CC(C)Cc1ccc(CN2CC[C@@H](N)C2)cc1
composite z-score (Albumin (Bos taurus)): -0.275
composite Z-score [1]: -0.536 (inactive)
composite z-score [2]: -0.152
composite z-score [3]: -0.205
composite z-score [4]: -0.501
composite z-score [5]: -0.304
composite z-score [6]: -0.485
composite z-score (Sam68 (KHDRBS1)): -1.62
composite z-score [7]: -0.629
composite z-score [8]: -0.732

CC(c1ccccc1)C(O)C1C=CC2C(=O)N(C)C(=O)C2N1NC(=O)OC(C)(C)C (stereo not given)
composite z-score (Albumin (Bos taurus)): 0.974
composite Z-score [1]: 0.741 (inactive)
composite z-score [2]: 0.148
composite z-score [3]: -0.0159
composite z-score [4]: 0.695
composite z-score [5]: 2.53
composite z-score [6]: 0.857
composite z-score (Sam68 (KHDRBS1)): 1.3
composite z-score [7]: -0.338
composite z-score [8]: 1.12

O[C@@H](Cc1ccccc1)[C@@H](/C=C/C1CC1)NCc1cccc(Cl)c1
composite z-score (Albumin (Bos taurus)): -0.0308
composite Z-score [1]: -0.515 (inactive)
composite z-score [2]: -0.272
composite z-score [3]: -0.146
composite z-score [4]: -0.397
composite z-score [5]: -0.266
composite z-score [6]: -0.273
composite z-score (Sam68 (KHDRBS1)): -0.53
composite z-score [7]: -1.11
composite z-score [8]: -0.509

NC(=O)[C@@H]1[C@H]2C(=O)O[C@H](c3ccccc3)[C@H](c3ccccc3)N2[C@H](c2ccc(O)cc2)[C@@]12C(=O)Nc1ccc(C#CC3=CCCCC3)cc12
composite z-score (Albumin (Bos taurus)): 0.299
composite Z-score [1]: 1.1 (inactive)
composite z-score [2]: 0.81
composite z-score [3]: -0.117
composite z-score [4]: 0.411
composite z-score [5]: 2
composite z-score [6]: 0.331
composite z-score (Sam68 (KHDRBS1)): 0.449
composite z-score [7]: -0.0967
composite z-score [8]: 0.426

COC(=O)[C@@]1(Cc2ccccc2)[C@H]2c3cc(C(=O)N(C)C)n(Cc4ccc(OC)c(OC)c4)c3C[C@H]2CN1C(=O)c1ccccc1
composite z-score (Albumin (Bos taurus)): 0.864
composite Z-score [1]: 0.0388 (inactive)
composite z-score [2]: 0.775
composite z-score [3]: 0.318
composite z-score [4]: 0.467
composite z-score [5]: 3.07
composite z-score [6]: 0.463
composite z-score (Sam68 (KHDRBS1)): 1.29
composite z-score [7]: -0.78
composite z-score [8]: 0.829

COc1cc2c(cc1OC)CN(C(=O)[C@H]1[C@@H]3C(=O)O[C@@H](c4ccccc4)[C@@H](c4ccccc4)N3[C@@H](c3ccccc3OCCO)[C@]13C(=O)Nc1ccc(C#CCCO)cc13)CC2
composite z-score (Albumin (Bos taurus)): 0.766
composite Z-score [1]: 0.397 (inactive)
composite z-score [2]: 0.0268
composite z-score [3]: -0.118
composite z-score [4]: 0.383
composite z-score [5]: 0.935
composite z-score [6]: -0.0376
composite z-score (Sam68 (KHDRBS1)): 1.33
composite z-score [7]: 0.579
composite z-score [8]: 1.11

CC1CC/C=C\[C@H]2OC34C=CCN(Cc5ccccc5)C(=O)[C@H]3N(C(C)CO)C(=O)[C@@H]4C2C(=O)O1 (stereo not given in full)
composite z-score (Albumin (Bos taurus)): -0.852
composite Z-score [1]: -0.592 (inactive)
composite z-score [2]: -0.0647
composite z-score [3]: -0.0846
composite z-score [4]: 0.331
composite z-score [5]: -0.412
composite z-score [6]: -0.0231
composite z-score (Sam68 (KHDRBS1)): -0.99
composite z-score [7]: -0.0576
composite z-score [8]: -0.239

COCCOC(=O)N1C(=O)[C@@]2(c3ccccc31)[C@H](C(=O)N1CCc3cc(OC)c(OC)cc3C1)[C@H]1C(=O)O[C@H](c3ccccc3)[C@H](c3ccccc3)N1[C@@H]2c1ccc(O)cc1
composite z-score (Albumin (Bos taurus)): 0.795
composite Z-score [1]: 0.27 (inactive)
composite z-score [2]: -0.0072
composite z-score [3]: 0.0129
composite z-score [4]: 0.424
composite z-score [5]: 2.19
composite z-score [6]: 0.808
composite z-score (Sam68 (KHDRBS1)): 1.31
composite z-score [7]: 0.628
composite z-score [8]: 1.17

CC(C)(C)OC(=O)CC[C@@]1(C(=O)N2CCCCC2)N=C(c2ccc(OCCCO)cc2)O[C@@H]1c1ccccc1
composite z-score (Albumin (Bos taurus)): 0.962
composite Z-score [1]: -0.317 (inactive)
composite z-score [2]: 0.372
composite z-score [3]: -0.0659
composite z-score [4]: 0.781
composite z-score [5]: 2.59
composite z-score [6]: 0.796
composite z-score (Sam68 (KHDRBS1)): 1.29
composite z-score [7]: -0.409
composite z-score [8]: 0.719

[N-]=[N+]=Nc1ccccc1C[C@@]1(C(=O)N2CCCCC2)N=C(c2ccc(OCCCO)cc2)O[C@@H]1c1ccccc1N=[N+]=[N-]
composite z-score (Albumin (Bos taurus)): 0.998
composite Z-score [1]: 0.203 (inactive)
composite z-score [2]: 0.384
composite z-score [3]: 0.0564
composite z-score [4]: 0.299
composite z-score [5]: 1.33
composite z-score [6]: 0.158
composite z-score (Sam68 (KHDRBS1)): 1.32
composite z-score [7]: -0.501
composite z-score [8]: 1.12
